Results: PubChem BioAssay (NCI)
Several values for one entry are separate records, joined by “and”; a condition that tells them apart may be missing. Equal values may be shown once. This is part of a sample that, as a whole, favours compounds with a hit. Of some 83,000 tested, about 20% had one in any assay.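 The test compound was applied at a single concentration to cells in 96-well plates for 48 hours, and percent growth was recorded.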 Activity calls are given as the source filed them. Rule for the calls: active = growth percent below 10; inactive = the rest.

Experiments:
Test in all cases: NCI-60 one-dose screen, 48 h (100 = growth as untreated, 0 = no growth, -100 = all killed)
Conditions in all cases: 10 µM unless noted
[1] = system: HCT-15 colon
[2] = system: HT29 colon
[3] = system: SNB-75 CNS
[4] = system: SNB-19 CNS
[5] = system: U251 CNS
[6] = system: SK-MEL-5 melanoma
[7] = system: UACC-62 melanoma
[8] = system: LOX IMVI melanoma
[9] = system: SK-MEL-28 melanoma
[10] = system: EKVX NSCLC
[11] = system: SN12C renal
[12] = system: UO-31 renal
[13] = system: TK-10 renal
[14] = system: CAKI-1 renal
[15] = system: A498 renal
[16] = system: CCRF-CEM leukemia
[17] = system: MOLT-4 leukemia
[18] = system: SK-MEL-2 melanoma
[19] = system: ACHN renal
[20] = system: PC-3 prostate

Structure (SMILES)	growth [1]	growth [2]	growth [3]	growth [4]	growth [5]	growth [6]	growth [7]	growth [8]	growth [9]	growth [10]	growth [11]	growth [12]	growth [13]	growth [14]	growth [15]	growth [16]	growth [17]	growth [18]	growth [19]	growth [20]
CCOc1ccc2cc(-c3nn(CC4CCN(C)CC4)c4ncnc(N)c34)ccc2c1	76% (inactive) and 29.8% (inactive)	69.2% (inactive) and 9.92% (active)	50% (inactive) and 33.9% (inactive)	92.8% (inactive) and 68.3% (inactive)	83.8% (inactive) and 43.3% (inactive)	87.2% (inactive) and -65.2% (active)	-24.5% (active)	77.7% (inactive) and 6.18% (active)	97.1% (inactive) and -58.3% (active)	101% (inactive) and 56.5% (inactive)	83.7% (inactive)	60.7% (inactive) and 62.9% (inactive)	70.9% (inactive) and 77.8% (inactive)	87.6% (inactive) and 85.5% (inactive)	74% (inactive) and 23.7% (inactive)	90.7% (inactive) and 3.75% (active)	70.1% (inactive) and -4.41% (active)	–	–	–
Cc1cc(N=Nc2ccc(C)c(N=Nc3cc(C)c(N)cc3N)c2)c(N)cc1N	95.9% (inactive) and 44.3% (inactive)	92.8% (inactive) and 40.8% (inactive)	78% (inactive) and 72.7% (inactive)	97.7% (inactive) and 91.2% (inactive)	97% (inactive) and 86.7% (inactive)	100% (inactive) and 78.7% (inactive)	91.7% (inactive) and 93.9% (inactive)	90.8% (inactive) and 82.6% (inactive)	98.9% (inactive) and 88.4% (inactive)	67.1% (inactive) and 72.3% (inactive)	95.6% (inactive) and 85.7% (inactive)	63.9% (inactive) and 51.5% (inactive)	93.7% (inactive) and 92.3% (inactive)	78.2% (inactive) and 78.7% (inactive)	93.8% (inactive) and 85.9% (inactive)	84.5% (inactive) and 61.3% (inactive)	64.4% (inactive) and 61.8% (inactive)	107% (inactive)	84.4% (inactive) and 81.8% (inactive)	–
Cn1c(=O)c2[nH]c(CCCCCCCCc3nc4ccccc4[nH]3)nc2n(C)c1=O	80.1% (inactive) and 96.1% (inactive)	99% (inactive) and 85.6% (inactive)	93.5% (inactive) and 80.5% (inactive)	–	72.5% (inactive) and 80.2% (inactive)	3.01% (active) and 12.2% (inactive)	59.1% (inactive)	58.3% (inactive) and 55.9% (inactive)	88.9% (inactive)	42% (inactive) and 55.1% (inactive)	81.2% (inactive) and 68% (inactive)	73.9% (inactive) and 74.9% (inactive)	84% (inactive) and 90.3% (inactive)	49.7% (inactive) and 57.9% (inactive)	55.7% (inactive) and 78.8% (inactive)	69.6% (inactive) and 66.4% (inactive)	41% (inactive) and 41.7% (inactive)	79.3% (inactive) and 107% (inactive)	61.1% (inactive) and 69% (inactive)	48.3% (inactive) and 87.3% (inactive)
CC1(c2ccc3ccccc3c2)CCC(=O)O1 (configuration not stated)	107% (inactive)	96.9% (inactive)	100% (inactive)	106% (inactive)	99.9% (inactive)	105% (inactive)	95.7% (inactive)	93.1% (inactive)	102% (inactive)	111% (inactive)	102% (inactive)	81.1% (inactive)	93.5% (inactive)	100% (inactive)	113% (inactive)	105% (inactive)	95.2% (inactive)	–	101% (inactive)	–
NC(=S)N/N=C(\c1ccc(Br)cc1)C1CC1	81.8% (inactive) and 82.9% (inactive)	68.4% (inactive)	87.1% (inactive) and 76.7% (inactive)	108% (inactive)	93.2% (inactive)	100% (inactive) and 95.9% (inactive)	98.4% (inactive)	86.2% (inactive)	102% (inactive) and 103% (inactive)	58% (inactive) and 68.4% (inactive)	89.5% (inactive)	61.4% (inactive) and 56.8% (inactive)	119% (inactive)	83.7% (inactive) and 81.4% (inactive)	99.5% (inactive)	52.5% (inactive) and 55.6% (inactive)	38% (inactive) and 45.2% (inactive)	92.8% (inactive)	95.7% (inactive) and 93% (inactive)	–
O=C(O)C1(C(=O)O)CCC1.[NH2-].[NH2-].[Pt+2]	102% (inactive) and 103% (inactive)	106% (inactive) and 89.3% (inactive)	84.7% (inactive) and 88.6% (inactive)	94.6% (inactive) and 99.2% (inactive)	102% (inactive) and 94.1% (inactive)	101% (inactive) and 94.1% (inactive)	96.1% (inactive) and 95.3% (inactive)	95.9% (inactive) and 87.9% (inactive)	112% (inactive)	97.1% (inactive) and 106% (inactive)	–	75.6% (inactive) and 103% (inactive)	111% (inactive) and 104% (inactive)	88% (inactive) and 81.1% (inactive)	111% (inactive) and 98.4% (inactive)	90.8% (inactive)	–	97.8% (inactive) and 104% (inactive)	96.4% (inactive) and 103% (inactive)	–
O=[N+]([O-])c1ccc(N/N=C\c2cc(Br)ccc2O)nc1	21.6% (inactive) and 31.2% (inactive)	27.8% (inactive)	38.3% (inactive) and 47.7% (inactive)	29.2% (inactive) and 28.4% (inactive)	16.6% (inactive) and 5.3% (active)	-3.76% (active) and -35.9% (active)	1.29% (active) and -17.2% (active)	10.5% (inactive) and -18.4% (active)	37.9% (inactive) and 34.1% (inactive)	81% (inactive) and 46.4% (inactive)	22.3% (inactive) and 20.3% (inactive)	-6.22% (active) and -11.8% (active)	22.1% (inactive) and 37.9% (inactive)	0.337% (active) and 2.29% (active)	69.5% (inactive)	17.5% (inactive) and -4.06% (active)	12% (inactive) and -9.48% (active)	39.7% (inactive)	4.98% (active) and 10.6% (inactive)	–
N#CCCOc1ccccc1	97.5% (inactive)	100% (inactive)	101% (inactive)	108% (inactive)	–	105% (inactive)	127% (inactive)	102% (inactive)	101% (inactive)	–	99.8% (inactive)	92.8% (inactive)	97.2% (inactive)	91.6% (inactive)	101% (inactive)	95.7% (inactive)	90.4% (inactive)	–	–	88.7% (inactive)
COc1cc2c(Nc3ccc(Cl)c(Cl)c3F)ncnc2cc1OCC1C[C@@H]2CN(C)C[C@@H]2C1 (some centres not stated)	-89.2% (active) and -0.559% (active)	-90.2% (active) and -11.5% (active)	-96% (active) and -40.9% (active)	–	-97.6% (active) and 13% (inactive)	-97.6% (active) and -97.4% (active)	-86.3% (active) and -27.8% (active)	-92% (active) and -92.9% (active)	-96.3% (active) and -63.1% (active)	-83% (active) and 41.9% (inactive)	-76.7% (active) and 18.4% (inactive)	-84.8% (active) and -66.7% (active)	-94.8% (active) and -18.4% (active)	-77.2% (active) and -2.69% (active)	-95.7% (active) and -81.6% (active)	-44.9% (active) and -0.854% (active)	-53% (active)	74.2% (inactive)	-97.8% (active) and 8.5% (active)	-57.1% (active) and 15.6% (inactive)
COc1cc(-c2nccc3cc4c(cc23)OCO4)cc(OC)c1OC	22.1% (inactive) and 27.9% (inactive)	1.74% (active) and 5.6% (active)	10.8% (inactive) and -9.99% (active)	–	40.6% (inactive) and 24.1% (inactive)	6.67% (active)	34.2% (inactive) and 28.3% (inactive)	32.2% (inactive) and 29.6% (inactive)	57.5% (inactive) and 39.8% (inactive)	68.4% (inactive) and 63.5% (inactive)	39% (inactive) and 47.3% (inactive)	50.8% (inactive) and 44.4% (inactive)	44.9% (inactive) and 28.9% (inactive)	20% (inactive) and 30.8% (inactive)	41.3% (inactive) and 20.1% (inactive)	34.2% (inactive) and 34.4% (inactive)	39.4% (inactive) and 17.7% (inactive)	9.15% (active)	36.2% (inactive) and 40.2% (inactive)	29.5% (inactive)
